In general, inhibition refers to the relative decrease from the control value, in per cent.

Here are results for 62 compounds from PubChem BioAssay AID1578 (Sanford-Burnham Center for Chemical Genomics, 2009).

The whole screen tested about 290,000 compounds, of which about 3,000 (1%) were called active. Rule as the data show it: active = inhibition mostly above about 36% (no sharp cut-off); inactive = mostly below about 34%. The list comes from a sample in which actives are over-represented; it also holds similar structures and randomly drawn compounds.

This experiment can be described thus: inhibition of NOD1-driven NF-kB reporter – cell-based, luminescence, uHTS, primary screen (AID 1578).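 Also: HEK-293T reporter cells stimulated with the NOD1 agonist gamma-tri-DAP.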 Conditions: NOD1-driven NF-kB luciferase reporter cells, at 4 µM, stronger effect = higher value.
Turning to `N#C/C(=C\c1ccncc1)c1nc2c(s1)CCCC2`, the inhibition is -9.5% (inactive). Next, `COc1ccc(-n2c(C)cc(/C=C3/SC(=O)N(CC(=O)N4CCOCC4)C3=O)c2C)cc1`: -15% (inactive); `Cc1cc(C2=NNC(=NC3CC3)SC2)c(C)n1Cc1ccco1`: 90.4% (active). As for `COc1ccc(COc2cc(-c3cccc(OC)c3)nc3ccc(NC(=O)c4ccc(OC)cc4)cc23)cc1`, the figure is 41.3% (inactive); as for `CC(C)=C(C#N)c1nc2ccccc2s1`, -26.3% (inactive); as for `CC(C)(C)N=Cc1c(O)ccc2oc3c(c12)CCCC3`, -1.4% (inactive). As for `COCCN=C1OC(=O)N2C(=O)C3=C4[C@@H](C[C@H]5C(=O)N(c6ccccc6)C(=O)[C@H]5[C@H]4[C@@]12Cc1ccccc1)[C@H]1C(=O)N(c2ccccc2)C(=O)[C@H]1[C@H]3C`, the figure is 4.5% (inactive); as for `Cc1cc(-c2n[nH]c(=S)n2-c2ccc(C)c(C)c2)no1`, 84% (active). On to `c1ccc(CNc2ncnc3ccccc23)cc1`, for which the inhibition is -16.1% (inactive).

In the case of `COc1cc(CNCc2cc(OC)ccc2OC)cc(OC)c1`, the inhibition is -5.3% (inactive).

Regarding `Cc1ccc(S(=O)(=O)/N=C(/Nc2ccc3[nH]c(=O)[nH]c3c2)c2ccc(F)cc2)cc1`, the inhibition is 3.8% (inactive). Turning to `CC(C)Oc1cccc(C(=O)C2CCCN(Cc3cnn(C(C)C)c3)C2)c1` (configuration not stated), the inhibition was -18.3% (inactive). Next, `CN(C)CCCn1c(N)c(C#N)c2nc(C#N)c(C#N)nc21`: 76.3% (active); `COC(=O)c1c(NC(=O)c2cccs2)sc2c1CCC(C)C2` (configuration not stated): -32.6% (inactive). As for `Cc1sc2ncnc(Sc3ccccc3C(=O)Nc3ccc(Br)cc3)c2c1C`, the figure is 9.8% (inactive); as for `COc1ccc(NC(=O)c2ccc3c(c2)NC(=O)CS3)cc1S(=O)(=O)Nc1ccc(Br)cc1`, 4% (inactive).

On to `CC(NC(=O)c1ccc2nc[nH]c2c1)c1ccccc1` (configuration not stated), for which the inhibition was -33.6% (inactive). Take `N#CC(C(=O)c1ccccc1Cl)=C1SCCCS1`: the inhibition was -2.6% (inactive).

In the case of `CCOc1ccc(OCc2cccc(C(=O)N(CC)CC)c2)cc1`, the inhibition was -59.7% (inactive). Next, `Cc1ccc(Nc2nc(N)nc(CSC(=S)N3CCOCC3)n2)c(C)c1`: -10% (inactive); `Cc1ccc(C(=O)N2CCCC(C(=O)c3ccc(Oc4ccccc4)cc3)C2)cn1` (configuration not stated): 61% (active).

Regarding `CCCC[C@@H]1CNC(=S)N1CCC12CC3CC(CC(C3)C1)C2`, the inhibition is -25.1% (inactive). As for `Cc1cc(C)cc(N(C(C)C(=O)NCCC2=CCCCC2)S(C)(=O)=O)c1` (configuration not stated), the figure is 15% (inactive).

As to `O=C(CN1CCSc2ccccc21)NCCCc1ccccc1`, the inhibition is -29.8% (inactive). As for `CC1CCc2cc(F)ccc2N1C(=O)CCC(=O)O` (configuration not stated), the figure is -29.7% (inactive); as for `CC(C)(C)OC(=O)N1CCC(CC2CC(c3cccc(Br)c3)=NO2)(C(=O)NCC2CCCCC2)CC1` (configuration not stated), -0.4% (inactive). Next, `CC1=NN(c2cccc(C(=O)O)c2)C(=O)/C1=C\C=C/c1ccccc1`: 58.9% (active). Regarding `O=C(Nc1ccc(Oc2ccc(Cl)cc2)c(Cl)c1)c1cc(I)cc(I)c1O`, the inhibition is -14.3% (inactive). Next, `O=C1c2[nH]nc(-c3ccccc3O)c2C(c2ccc(F)cc2)N1Cc1ccco1` (configuration not stated): 53.4% (active). Next, `COc1ccnc(Oc2ccc(F)cc2)c1C(=O)N/C=N/OCc1ccc(F)cc1`: -24% (inactive); `Fc1ccc(N=c2ssnc2Cl)c(F)c1`: -14.2% (inactive). As for `Cc1cc(C(=O)CSc2nnc(-c3ccco3)o2)c(C)n1Cc1ccco1`, the figure is 3.1% (inactive); as for `O=C(c1cccc2c1-c1ccccc1/C2=N/O)N1CCCCC1`, 66.9% (active). Consider `c1ccc(-c2noc(-c3cccnc3)n2)nc1`, for which the inhibition was -11.3% (inactive). As for `COc1ccc(C(=O)N/C(=C\c2cccs2)C(=O)N2CCN(C)CC2)cc1OC`, the figure is -14.2% (inactive). As for `COc1cc2[nH]c(C(=O)NN)c(N)c2cc1OC`, the figure is -7.9% (inactive); as for `CCN1CCN(CC(O)COCCOc2ccc(Br)cc2)CC1` (configuration not stated), -19.1% (inactive). Next, `CCCCCCS(=O)Cc1ccccc1` (configuration not stated): -9.9% (inactive); `CCNC(=O)COC(=O)c1cc(-c2ccccc2)nn1-c1ccccc1`: -16.6% (inactive). As to `CN(CCOC(=O)c1ccco1)Cc1ccccc1`, the inhibition is 3.9% (inactive).

In the case of `Cc1cccc(N2CCN(C(=O)CCCn3c(=S)[nH]c4cc5c(cc4c3=O)OCO5)CC2)c1C`, the inhibition is 2.8% (inactive). As to `O=C(CNC(=O)c1cccs1)NCCN1CCN(Cc2ccccc2)CC1`, the inhibition is -22.6% (inactive). As to `CCN1C(=O)N(CC)C2C1N(C(C)=O)C(=O)N2C(C)=O` (configuration not stated), the inhibition is -26.2% (inactive).

As to `Cc1nn(C)c(Cl)c1NC(=O)OCc1ccccc1`, the inhibition is -9.7% (inactive). As to `Oc1ccc(N=Nc2ccc3c(c2)OCCO3)c2ncccc12`, the inhibition was 106% (active). Next, `CCOc1cc(C(=O)Nc2ccc3c(c2)OCO3)ccc1OC(F)F`: -17.4% (inactive). Next, `COc1ccc(-c2cc3nc[nH]c(=O)c3s2)cc1`: -1.7% (inactive). As for `COc1ccc([N+](=O)[O-])cc1N(CC(=O)NCC1CCCO1)S(C)(=O)=O` (configuration not stated), the figure is -19.1% (inactive); as for `C=C1/C(=C\C=C2/CCC[C@]3(C)[C@@H]([C@H](C)CCCC(C)(C)O)CC[C@@H]23)C[C@@H](O)C[C@@H]1O`, 65.6% (active). As to `O=c1c2sc3nc(N4CCOCC4)c4c(c3c2ncn1CCc1ccccc1)CCCC4`, the inhibition was 45.8% (inactive). Next, `COc1cc(/C=N/Nc2snc(SC)c2C#N)cc(OC)c1OC`: 68.9% (active); `CCC(C(=O)N1CCN(c2ncccn2)CC1)c1ccccc1` (configuration not stated): 4.2% (inactive); `Cn1ncc2c(O/N=C(\N)c3ccc(C(F)(F)F)cc3)ncnc21`: -5.2% (inactive). With `COCCN=c1scc(-c2ccc3c(c2)NC(=O)CO3)n1/N=C(\C)c1ccc(O)cc1`, the inhibition was -6.7% (inactive). Take `O=[N+]([O-])c1ccc(Sc2nnnn2-c2ccccc2)c(Cl)c1`: the inhibition was -1% (inactive).

`COc1ccc2c(c1)C(=O)C(=O)N2CC1COc2ccccc2O1` (configuration not stated): the inhibition is -10% (inactive). As for `Cc1ccccc1C(=O)N1CCN(C(c2ccccc2)c2ccccc2)CC1`, the figure is -1.2% (inactive); as for `COCCN1CCN(C(=O)C2CCC(=O)N(Cc3ccccc3F)C2)CC1` (configuration not stated), -13.9% (inactive). Consider `O=C1c2ccccc2N2C(=O)c3ccccc3[C@H]2N1c1ccccc1`, for which the inhibition was -14.4% (inactive). As for `Cc1ccc(-c2onc3ccc(Cl)cc23)cc1`, the figure is -3.6% (inactive); as for `CN(C)S(=O)(=O)c1cccc(CSc2cccc[n+]2[O-])c1`, -15.4% (inactive); as for `CCN(CC)C(=O)CSc1n[nH]c(=S)n1N`, -12.5% (inactive).
